Compounds without any hit were thinned out: in the full panel of roughly 79,000, 15% have a hit. Calls of active or inactive are those of the source. Cut-off read from the data, not from the text of the source: active = growth inhibition above about 70%; inactive = the rest.
How the values were obtained:
[1] = NCI Yeast Anticancer Drug Screen. Data for the wt2 strain (AID 169); settings: S. cerevisiae wt2 strain growth inhibition, stronger effect = higher value
Outline: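 Read-out: growth inhibition versus vehicle-treated control cultures after compound exposure of the yeast strain.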

[2] = NCI Yeast Anticancer Drug Screen. Data for the mlh1 strain (AID 171);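 note: 0% = growth of vehicle-treated control cultures of the same strain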; settings: S. cerevisiae mlh1 strain growth inhibition, stronger effect = higher value
Outline: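 Read-out: growth inhibition versus vehicle controls. Strain: engineered yeast with a defined DNA repair or cell cycle defect, compound-treated.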

[3] = NCI Yeast Anticancer Drug Screen. Data for the sgs1 strain (AID 173);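 note: 0% = growth of vehicle-only control cultures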; settings: S. cerevisiae sgs1 mutant, stronger effect = higher value
Outline: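 Read-out: yeast growth inhibition relative to vehicle controls, following compound exposure of a strain with a defined DNA repair/cell cycle alteration.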

[4] = NCI Yeast Anticancer Drug Screen. Data for the mlh1 rad18 strain (AID 175); settings: S. cerevisiae mlh1 rad18 strain growth inhibition, stronger effect = higher value
Outline: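 Yeast w/ defined DNA-repair lesions; compound exposure; growth vs vehicle controls → % inhibition.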

[5] = NCI Yeast Anticancer Drug Screen. Data for the rad18 strain (AID 177); settings: S. cerevisiae rad18 mutant growth inhibition, stronger effect = higher value
Outline: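 Readout: growth inhibition vs vehicle controls. Cells: genetically altered yeast strain, DNA repair defect.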

[6] = NCI Yeast Anticancer Drug Screen. Data for the rad52 strain (AID 147);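 note: 0% = growth of vehicle-treated control cultures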; settings: S. cerevisiae rad52 mutant growth inhibition, stronger effect = higher value
Outline: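 Read-out: growth inhibition versus vehicle-treated controls. Cells were a DNA repair-deficient yeast strain treated with compounds.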

[7] = NCI Yeast Anticancer Drug Screen. Data for the wt1 strain (AID 149);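 note: 0% = growth of vehicle-treated wt1 cultures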; settings: S. cerevisiae wt1 strain (SPY 50644) growth inhibition, stronger effect = higher value
Outline: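 Each compound is tested on wt1 yeast and the loss of growth versus vehicle gives the inhibition value.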

[8] = NCI Yeast Anticancer Drug Screen. Data for the rad50EPP+ strain (AID 151);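 note: 0% = growth of vehicle-treated control cultures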; settings: S. cerevisiae rad50 mutant strain, stronger effect = higher value
Outline: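 Growth inhibition read against vehicle controls in rad50EPP+ yeast, a strain altered in DNA damage repair, after compound exposure.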

[9] = NCI Yeast Anticancer Drug Screen. Data for the mgt1 strain (AID 153); settings: S. cerevisiae mgt1 mutant growth inhibition, stronger effect = higher value
Outline: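 mgt1 yeast grown with test compound; read-out is growth inhibition versus vehicle-treated cultures.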

[10] = NCI Yeast Anticancer Drug Screen. Data for the rad50 strain (AID 155);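 note: 0% = growth of vehicle-only cultures of the same strain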; settings: S. cerevisiae rad50 strain growth inhibition, stronger effect = higher value
Outline: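 Vehicle-treated cultures provide the reference for the growth inhibition reported for compound-exposed, repair-deficient yeast.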

[11] = NCI Yeast Anticancer Drug Screen. Data for the mec2-1 strain (AID 157); settings: S. cerevisiae mec2-1 strain, stronger effect = higher value
Outline: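 Yeast mec2-1 mutant treated with compound. Readout: growth inhibition vs vehicle controls.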

[12] = NCI Yeast Anticancer Drug Screen. Data for the rad14 strain (AID 159);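 note: 0% = growth of vehicle-treated control cultures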; settings: S. cerevisiae rad14 strain growth inhibition, stronger effect = higher value
Outline: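 Inhibition of growth is reported for a repair-deficient yeast mutant following compound treatment, calculated relative to cultures that received vehicle.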

[13] = NCI Yeast Anticancer Drug Screen. Data for the sgs1 mgt1 strain (AID 161);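 note: 0% = growth of cultures given vehicle only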; settings: S. cerevisiae sgs1 mgt1 strain, stronger effect = higher value
Outline: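 Test agents were incubated with a DNA-repair-mutant yeast strain. Growth was then read and compared against vehicle-treated controls.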

[14] = NCI Yeast Anticancer Drug Screen. Data for the CLN2oe strain (AID 163);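 note: 0% = growth of vehicle-only control cultures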; settings: S. cerevisiae CLN2oe strain, stronger effect = higher value
Outline: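 Read-out: yeast growth inhibition, expressed relative to vehicle-only controls. The strain bears an engineered cell-cycle alteration.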

[15] = NCI Yeast Anticancer Drug Screen. Data for the cln2 rad14 strain (AID 165);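 note: 0% = growth equal to vehicle treated cultures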; settings: S. cerevisiae cln2 rad14 strain, stronger effect = higher value
Outline: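 cln2 rad14 yeast strain; compound exposure; growth inhibition read vs vehicle controls.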

[16] = NCI Yeast Anticancer Drug Screen. Data for the bub3 strain (AID 167); settings: S. cerevisiae bub3 mutant strain, stronger effect = higher value
Outline: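 Mutant yeast screening strain plus compound; vehicle-treated cultures serve as the 0% inhibition reference.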

[17] = at 5.0 µM (retest, dose inferred, filed as 0.5)
[18] = at 50.0 µM (retest, dose inferred, filed as 5.0)

Measured: growth inhibition

CC(=O)CCC1=C(C)C(=O)C(=O)C(C)=C1O
active: [1]; at 100.0 µM 94% | [2]; at 100.0 µM 96% | [3]; at 100.0 µM 91% | [5]; at 100.0 µM 90%
inactive: [1]; at 1.2 µM -3% | [1]; at 3.7 µM -3% | [1]; at 11.0 µM -1% | [1]; at 33.0 µM 23% | [2]; at 1.2 µM -5% | [2]; at 3.7 µM -3% | [2]; at 11.0 µM -23% | [2]; at 33.0 µM 13% | [3]; at 1.2 µM -3% | [3]; at 3.7 µM -6% | [3]; at 11.0 µM -2% | [3]; at 33.0 µM 22% | [4]; [17] -28% | [4]; [18] 46% | [4]; at 50.0 µM 20.4% | [5]; at 1.2 µM -4% | [5]; at 3.7 µM -7% | [5]; at 11.0 µM -3% | [5]; at 33.0 µM 14%

NC(=S)N1N=C2c3ccccc3CC[C@H]2[C@@H]1c1ccc(Cl)cc1
active: [6]; at 100.0 µM 88% | [7]; at 100.0 µM 90% | [9]; at 100.0 µM 85% | [10]; [18] 78% | [10]; at 50.0 µM 83% | [10]; at 100.0 µM 85% | [11]; [18] 90% | [11]; at 50.0 µM 85.8% | [11]; at 100.0 µM 88% | [12]; at 100.0 µM 82% | [13]; [18] 79% | [13]; at 50.0 µM 84.8% | [14]; at 100.0 µM 86% | [15]; [18] 91% | [15]; at 50.0 µM 84.7% | [16]; [18] 93% | [16]; at 50.0 µM 83.2% | [16]; at 100.0 µM 89% | [1]; at 100.0 µM 89% | [2]; at 100.0 µM 89% | [3]; at 100.0 µM 91% | [4]; [18] 93% | [4]; at 50.0 µM 80.2% | [5]; at 100.0 µM 89%
inactive: [6]; at 1.2 µM 26% | [6]; at 3.7 µM 31% | [6]; at 11.0 µM 39% | [6]; at 33.0 µM 48% | [7]; at 1.2 µM 11% | [7]; at 3.7 µM 9% | [7]; at 11.0 µM 31% | [7]; at 33.0 µM 46% | [8]; at 1.2 µM -14% | [8]; at 3.7 µM -10% | [8]; at 11.0 µM -14% | [8]; at 33.0 µM 8% | [8]; at 100.0 µM 37% | [9]; at 1.2 µM 7% | [9]; at 3.7 µM -10% | [9]; at 11.0 µM 0% | [9]; at 33.0 µM 29% | [10]; at 1.2 µM -6% | [10]; at 3.7 µM -2% | [10]; [17] -20% | [10]; at 11.0 µM 29% | [10]; at 33.0 µM 36% | [11]; at 1.2 µM -17% | [11]; at 3.7 µM 9% | [11]; [17] 7% | [11]; at 11.0 µM 23% | [11]; at 33.0 µM 58% | [12]; at 1.2 µM -28% | [12]; at 3.7 µM -20% | [12]; at 11.0 µM -10% | [12]; at 33.0 µM -3% | [13]; [17] -15% | [14]; at 1.2 µM -6% | [14]; at 3.7 µM -10% | [14]; at 11.0 µM 18% | [14]; at 33.0 µM 42% | [15]; [17] 12% | [16]; at 1.2 µM -12% | [16]; at 3.7 µM 9% | [16]; [17] 34% | [16]; at 11.0 µM 26% | [16]; at 33.0 µM 46% | [1]; at 1.2 µM 8% | [1]; at 3.7 µM 14% | [1]; at 11.0 µM 11% | [1]; at 33.0 µM 35% | [2]; at 1.2 µM 2% | [2]; at 3.7 µM 2% | [2]; at 11.0 µM 28% | [2]; at 33.0 µM 51% | [3]; at 1.2 µM 22% | [3]; at 3.7 µM 33% | [3]; at 11.0 µM 46% | [3]; at 33.0 µM 67% | [4]; [17] 7% | [5]; at 1.2 µM 1% | [5]; at 3.7 µM 8% | [5]; at 11.0 µM -9% | [5]; at 33.0 µM 45%

— PubChem BioAssay (NCI)
